PubChem BioAssay AID743255 (National Center for Advancing Translational Sciences (NCATS), 2014)
In all, about 390,000 compounds went through this assay and about 910 (0.23%) were called active. Another 5% or so got no clear call; they are omitted. Calls come from the whole dose curve; as a rule, active = well fitted inhibition curve with a large enough effect; inconclusive = small, poorly fitted or top-dose-only effect; inactive = no such curve, though single readings can be large or run the other way. The full list was thinned out, with actives kept by preference.

target: Ubiquitin carboxyl-terminal hydrolase 1 (Homo sapiens) (UniProt O94782); assay: Inhibitors of USP1/UAF1: Primary Screen; conditions: recombinant USP1/UAF1, Ub-Rhodamine cleavage fluorescence; series mostly up to 57.1 µM; note: nearly all actives have a fitted effect of over 60% in size
Method in brief: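 USP1/UAF1 complex at 1 nM was preincubated with compound for 15 min at room temperature, then Ub-Rho substrate (150nM final) was added. Fluorescence (480/540 nm) was read kinetically, 6 reads every 60 seconds.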
Potency is the fitted concentration of half-maximal effect.

Chain of Ubiquitin carboxyl-terminal hydrolase 1 (Homo sapiens) (O94782 whole entry, looked up): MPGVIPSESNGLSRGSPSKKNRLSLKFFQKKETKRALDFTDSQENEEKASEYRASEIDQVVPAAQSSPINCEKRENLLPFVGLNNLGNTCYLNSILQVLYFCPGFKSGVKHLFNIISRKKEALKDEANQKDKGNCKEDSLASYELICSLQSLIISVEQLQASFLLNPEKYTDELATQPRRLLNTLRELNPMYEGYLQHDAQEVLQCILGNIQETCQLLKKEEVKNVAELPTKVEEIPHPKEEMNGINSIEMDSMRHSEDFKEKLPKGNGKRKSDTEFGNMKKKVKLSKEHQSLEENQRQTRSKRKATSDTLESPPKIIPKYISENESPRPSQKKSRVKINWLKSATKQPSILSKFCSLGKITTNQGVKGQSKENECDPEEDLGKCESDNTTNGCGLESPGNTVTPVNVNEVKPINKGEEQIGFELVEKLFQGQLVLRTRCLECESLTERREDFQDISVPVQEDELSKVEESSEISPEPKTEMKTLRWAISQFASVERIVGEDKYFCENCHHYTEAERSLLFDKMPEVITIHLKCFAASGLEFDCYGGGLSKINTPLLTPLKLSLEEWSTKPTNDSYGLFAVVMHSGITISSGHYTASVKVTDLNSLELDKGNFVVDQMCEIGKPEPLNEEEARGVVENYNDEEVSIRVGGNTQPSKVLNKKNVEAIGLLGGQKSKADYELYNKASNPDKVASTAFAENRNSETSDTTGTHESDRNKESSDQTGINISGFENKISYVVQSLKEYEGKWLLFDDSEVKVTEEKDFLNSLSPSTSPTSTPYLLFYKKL

Potency, inactive:
CCOC(=O)CNC(=O)c1cc2c(=O)n3cccc(C)c3nc2s1, Cc1csc2nc(COC(=O)c3ccc(NC(=O)COc4ccccc4F)cc3)cc(=O)n12, COc1ccc(-n2nc(C(=O)NCCc3ccc(Cl)cc3)c3c4ccccc4n(C)c3c2=O)cc1Cl, COC(=O)CN1C(=O)CSc2ccc(S(=O)(=O)Nc3cc(C)ccc3C)cc21, CCc1ccccc1OCCSc1nc(-c2cccs2)nc2cc(=O)[nH]n12, CCc1ccc(CNC(=O)C2CCN(c3nn4cc(-c5ccc(F)cc5)nc4s3)CC2)cc1, Cc1ccc(Cl)cc1N1CCN(C(=O)c2cccn3c(=O)c4cc(Cl)ccc4nc23)CC1, Cc1ccc(S(=O)(=O)Nc2nc(N)n(-c3ccccc3)n2)cc1, CCc1cccc(NC(=O)CN(c2ccc(C)c(C)c2)S(=O)(=O)c2ccsc2C(=O)OC)c1, Cc1ccc2cccc(NC(=O)c3ccc(OC(C)C)cc3)c2n1, CC(=O)Nc1cc(C(=O)NCc2ccc(F)cc2Cl)ccc1Sc1ccc(Cl)cc1, Cc1ccc(-c2nc3cccc(C)n3c2Nc2ccc3c(c2)OCCO3)cc1, Cc1cc(C)nc(NS(=O)(=O)c2ccc(NC(=O)c3cc(=O)c4ccc(C)c(C)c4o3)cc2)n1, CCOC(=O)c1c(C)n(S(=O)(=O)c2ccc(C)cc2C)c2ccc(NS(=O)(=O)c3ccc(C)cc3C)cc12, CCC(=O)N1c2ccccc2CC1C(=O)N1CCN(c2ccccc2F)CC1 (stereo not drawn), O=C(CCOc1ccccc1)N(Cc1cccnc1)c1nc2ccc(Cl)cc2s1, CCCSc1ncc(Cl)c(C(=O)Nc2c(C(=O)Nc3ccccc3)oc3ccccc23)n1, Clc1ccc(CSc2nncn3c2cc2occc23)cc1, CN(C)S(=O)(=O)c1ccc(C(=O)N(Cc2cccnc2)c2nc3c(F)cc(F)cc3s2)cc1, CCOc1cc(C(=O)NCCc2csc3nc(-c4ccc(C)cc4)nn23)cc(OCC)c1OCC, Cc1c(-c2nsc(NC(=O)c3cccc(Cl)c3)n2)nnn1-c1ccccc1C(F)(F)F, CCOC(=O)c1c(SCC(=O)Nc2cccc(C)c2C)nc(=O)[nH]c1C, Cc1ccccc1CNC(=O)CCc1cn(Cc2ccccc2C)c2ccccc12, CCN(CCCNC(=O)c1ccc(Sc2ccc(C)cc2)c(NC(C)=O)c1)c1cccc(C)c1, Cc1ccc(C2CCN(C(=O)c3cnn(-c4ccccc4Cl)c3C3CCN(C(=O)OC(C)(C)C)CC3)C2)cc1 (stereo not drawn), CCOC(=O)c1cnc2c(C)cc(C)cc2c1Nc1ccc(N2CCOCC2)cc1, CCC(C)N1C(=O)S/C(=C/c2ccc(Sc3nc4ccccc4[nH]3)o2)C1=O (stereo not drawn), COCCN(CCOC)S(=O)(=O)c1ccc(C(=O)Nc2nc3c(s2)CCc2ccccc2-3)cc1, Cc1ccc(NC(=O)NC(C)c2c(-n3cccc3)sc(C)c2C)c(C)c1 (stereo not drawn), CCCN(CCC)c1nc2c(C)cccn2c(=O)c1/C=C1/SC(=S)N(Cc2ccco2)C1=O, COc1cccc(CNC(=O)C2CCN(S(=O)(=O)c3ccc4c(ccn4C)c3)CC2)c1, CCN(CC)c1ccc(C2C(C(N)=O)=C(C)Nc3nc(SCc4ccccc4)nn32)cc1 (stereo not drawn), CCc1nc2cccnc2n1-c1ccc(CC(=O)Nc2c(C)cccc2C)cc1, COCCCNC(=O)c1ccc(NC(=O)c2nsc3ccccc23)cc1, NS(=O)(=O)c1ccc2nc(NC(=O)COc3ccccc3)sc2c1, COc1ccc(-n2c(=O)c3c(c4cc(OC)ccc4n3C)n(Cc3cccc(C)c3)c2=O)cc1, CCOC(=O)C1CCCN(S(=O)(=O)c2cc(-c3cc(C)no3)ccc2OC)C1 (stereo not drawn), O=C(CCl)N(Cc1cccc([N+](=O)[O-])c1)c1cccc(Cl)c1, CCOC(=O)C1CCCN(C(=O)c2ccc3c(c2)sc2nc(-c4ccc(CC)cc4)cn23)C1 (stereo not drawn), O=C(CCn1ccc2cc(S(=O)(=O)N3CCCC3)ccc21)NCc1cccc(Cl)c1, COCCNC(=O)c1cc(-c2cccc(Cl)c2)on1, Cc1ccc2c(c1)N(C(=O)Nc1ccc(Br)cc1F)CCO2, COc1cc(OC)c(OC)cc1/C=C/c1nc2ccccc2c(=O)n1-c1ccc(Br)c(C)c1, CCCCOc1ccc(C(=O)N2CC(=O)Nc3ccc(Br)cc3C2c2ccc(F)cc2)cc1 (stereo not drawn), CCC(=O)Nc1c(C(=O)N2CCN(c3ccc(F)cc3)CC2)oc2ccccc12, Cc1ccc(-c2nc3ccccn3c2Nc2c(C)cccc2C)o1, Cc1cccc(N2CCN(C(=O)Cn3ncc4c5ccccc5n(C)c4c3=O)CC2C)c1 (stereo not drawn), O=C(Cn1cnc2c(oc3ccccc32)c1=O)Nc1ccc(OC(F)(F)F)cc1, Cc1onc(-c2ccc(F)cc2F)c1C(=O)Nc1cccc(C(F)(F)F)c1, CC(=O)N1c2ccc(S(=O)(=O)N3CCCCCC3)cc2CC1C(=O)NCc1ccccc1C (stereo not drawn), O=C(CN1CCN(Cc2ccc(Cl)cc2)C1=O)NCc1ccc(F)cc1, CCOc1ccc(OCC)c(NC(=O)c2cc(C)nc3c2c(C)nn3-c2cccc(Cl)c2C)c1, COc1ccc(NC(=O)c2cc3cc(C)ccc3n2C)cc1, COC(=O)c1ccc(NC(=O)c2cc(S(=O)(=O)N3CCC(C)CC3)cn2C)cc1, COc1cccc(C(=O)NCc2ccc3c(c2)CCN3C(=O)c2ccncc2)c1, N#Cc1ccc(C2=CC(=O)C[C@H](c3ccc(Cl)cc3)C2)cc1, CCc1ccc2oc(-c3ccc(NC(=O)c4cc5ccccc5o4)cc3)nc2c1, COc1cccc(NC(=O)Cn2c(=O)cc(C)c3c(C)nn(-c4cccc(F)c4)c32)c1, CC(C)(C)c1ccc(C(=O)NCC(c2ccco2)S(=O)(=O)c2ccc(F)cc2)cc1 (stereo not drawn), CCC(=O)N1c2ccccc2CC1C(=O)N1CCN(c2ccccc2)CC1 (stereo not drawn), CCOc1ccc(CCNC(=O)c2ccc3c(c2)sc2nc(-c4ccc(F)cc4)cn23)cc1OCC, Cc1cccc(-c2nc(SCC(=O)Nc3cc(C)on3)c3c(=O)n(C)c(=O)n(C)c3n2)c1, CCc1ccccc1NC(=O)c1ccc(F)c(S(=O)(=O)NC2CCCCCC2)c1, CCC1CCCCN1Cc1c(O)ccc2c(=O)c(Oc3ccccc3Cl)c(C(F)(F)F)oc12 (stereo not drawn), CC(=O)Nc1cccc(NC(=O)CSc2cn(CC(=O)N3CCCC3)c3ccccc23)c1, CCn1c(=O)c2cc(C(=O)NCCc3ccc(Cl)cc3)sc2c2ccccc21, COc1ccc(CNC(=O)CS(=O)Cc2nc(-c3cccc(C)c3)oc2C)cc1 (stereo not drawn), Cc1cc(C)c2sc(NC(=O)c3ccc(S(=O)(=O)N4CCCC4)cc3)nc2c1, Cc1ccc(OC(=O)CSc2nnc(-c3cccs3)o2)cc1, CCOc1ccc(CNC(=O)C2CCN(c3nnc(-n4cccc4CNc4ccc(C)cc4)s3)CC2)cc1OC, COc1ccc(CCNC(=O)c2nn(C)c3c2CSc2ccccc2-3)cc1OC, Cc1ccc(Cn2c(CNC(=O)Cc3cccc(C)c3)nc3cccnc32)cc1, C#CCOCCOCCOCCNc1nc(N2CCN(C(=O)C([C@@H](C)CC)n3cc(C(N)COC(=O)C(F)(F)F)nn3)CC2)nc(N2CCN(C(=O)[C@H](CCCCN)n3cc(C(N)CC(C)C)nn3)CC2)n1 (stereo partly drawn), O=C(CCSCc1ccccc1F)N1CCN(c2ccc(Cl)cc2)CC1, O=C(CSc1ncc(-c2ccccc2)[nH]1)Nc1ccc(F)cc1F, O=c1[nH]c2cc(Br)ccc2n2cccc12, COc1c(Cl)cc(C(=O)N(Cc2ccccc2F)C2CCS(=O)(=O)C2)cc1Cl (stereo not drawn), COC(=O)c1cc(NC(=O)CCc2c(C)nc3c4c(C)cc(C)nc4nn3c2C)cc(C(=O)OC)c1, CCN(c1ncnc2c1cnn2-c1ccc(C)cc1)C1CCCCC1, O=C(CCC(=O)N1CC2CCCN2c2ccccc21)NCc1ccccc1Cl (stereo not drawn), COc1ccc(NC(=O)C2CCN(c3ccc(Sc4ccc(C)cc4)nn3)CC2)c(OC)c1

Potency, active:
CCOC(=O)c1ccc(Nc2cc3ccccc3c(=O)[nH]2)cc1 17.8 µM, O=[N+]([O-])c1ccc(C=Nc2ccc(Cl)cc2Cl)s1 28.2 µM, Oc1ccc(N=Cc2sc3ccccc3c2Cl)cc1 25.1 µM, C[n+]1ccc(/C=C/c2c[nH]c3ccccc23)cc1 28.2 µM, Cc1cc2nc3c(=O)n(Cc4ccccc4)c(=O)[nH]c3nc2cc1N 25.1 µM, CCOC(=O)c1c(C)[nH]c2c1-c1ccccc1C(=O)C2=O 1.26 µM, CN1C(=O)c2cccc3c(N)ccc(c23)C1=O 4.47 µM, O=C(/C=C/c1ccc(N2CCOCC2)cc1)c1ccccc1 25.1 µM, Nc1ccc2nc3c(=O)[nH]c(=S)[nH]c3nc2c1 28.2 µM, O=C(O)C(c1ccccc1)N1C(=O)/C(=C\c2ccc(-c3cccc(Cl)c3)o2)SC1=S (stereo not drawn) 35.5 µM, Cc1cc(C)c(/C=C2\C(=O)Nc3ccccc32)[nH]1 25.1 µM, C#CCOCCOCCOCCNc1nc(N2CCN(C(=O)CCCCCCCCCCNC(=O)[C@H]([C@@H](C)CC)n3cc(CCCCN=C(N)N)nn3)CC2)nc(N2CCN(C(=O)CCCCCCCCCCNC(=O)[C@H](CO)n3cc(CCCSC)nn3)CC2)n1 28.2 µM, COc1ccc(S(=O)(=O)/N=C2\C=C(NS(=O)(=O)c3ccccc3)C(=O)c3ccccc32)cc1 15.8 µM, NC1=CC(=O)C(=O)c2cccnc21 3.55 µM, Cc1ccc(-c2nn(-c3ccccc3)cc2/C=C2\SC(=S)N(CCCCCC(=O)O)C2=O)o1 7.08 µM, CN1/C(=C\C=C2\N=C(c3ccc(F)cc3)OC2=O)C(C)(C)c2ccccc21 28.2 µM, CC1=CC2=NC(=O)/C(=C/c3coc4ccccc4c3=O)C(=N)N2O1 28.2 µM
